Assay results reported in PubChem BioAssay (Tox21).
Results filed as inconclusive are left out. Where a call stands in place of a potency, no number is given. Active and inactive are the calls of the source. Calls come from the whole dose curve.

experiment: p53 small molecule agonists, cell-based qHTS assay with rat liver microsomes: qHTS cell viability counter screen (AID 1963580); settings: p53RE-bla HCT-116 + rat microsomes, ATP viability, 16 h; series mostly up to 66 µM; note: nearly all actives have a fitted effect of over 45% in size
Source text: National Center for Advancing Translational Sciences [NCATS]
Division of Preclinical Innovation [DPI]
U.S. Environmental Protection Agency [EPA]
National Institutes of Environmental Health Sciences [NIEHS]
National Toxicology Program [NTP]
U.S. Food and Drug Administration [FDA]
p53, a tumor suppressor protein, is activated following cellular insult, including DNA damage and other cellular stresses. The activation of p53 regulates cell fate by inducing DNA repair, cell cycle arrest, apoptosis, or cellular senescence. The activation of p53, therefore, is a good indicator of DNA damage and other cellular stresses. The CellSensor p53RE-bla HCT-116 cell line contains a stably integrated beta-lactamase reporter gene under control of the p53 response elements. The activation of the reporter gene under culture conditions can be detected by fluorescence intensity. This cell line was used to screen the Tox21 10K compound library in the condition of presence of rat liver microsomes and to identify agonists that activate the p53 signaling pathway after in vitro metabolic activation (Ooka et al., Archive of Toxicology 96:1975-1987, 2022). The cytotoxicity of the Tox21 compound library against the p53 RE-bla HCT-116 cell line was tested in parallel by measuring the intra cellular ATP content in the same wells.
Tox21 Assay Protocol Summary:
The p53RE-bla cells were dispensed at 4,000cells/3ul/well in 1536-well black-clear bottom plates. After the assay plates were incubated at 37 C, 5% CO2 incubator for 5 hours, 23 nL of compounds dissolved in DMSO, positive controls or DMSO only was transferred to the assay plate. Following compound addition, 3 uL of rat liver microsomes (Molecular Toxicology, Boone, NC) at final concentration of 0.5 mg/mL and 1uL of B-Nicotinamide adenine dinucleotide 2'-phosphate (NADPH) at final concentration of 0.5 mg/mL were transferred to the assay plate. The plates were incubated at 37 C for 16 hours. 1 uL of LiveBLAzer detection mixture was added to each well and the plates were incubated at room temperature in the dark for 2 h. Fluorescence intensity at 460 and 530 nm emission and 405 nm excitation were measured by an Envision plate reader. For cell viability readout that measures cytotoxicity, 4 ul/well of CellTiter-Glo reagent was added into the assay plates using a Flying Reagent Dispenser. After 30 min incubation at room temperature, the luminescence intensity in the plates was measured using a ViewLux plate reader.

SMILES	Potency
C1CCC2(CCCCO2)OC1	inactive
OC/C(Br)=C(\Br)CO	inactive
Cc1cccc2c1cc1ccc3cccc4ccc2c1c34	inactive
CSCC[C@H](NC(=O)[C@H](Cc1c[nH]c2ccccc12)NC(=O)CCNC(=O)OC(C)(C)C)C(=O)N[C@@H](CC(=O)O)C(=O)N[C@@H](Cc1ccccc1)C(N)=O	inactive
[Ca+2]	inactive
O=C(Cl)c1cccc([N+](=O)[O-])c1	inactive
CCc1oc2ccccc2c1C(=O)c1cc(Br)c(O)c(Br)c1	inactive
COCCOC[C@H](CC1(C(=O)NC2CCC(C(=O)O)CC2)CCCC1)C(=O)Oc1ccc2c(c1)CCC2 (stereo not given in full)	inactive
Cc1ccc(C(C)(C)C)c(O)c1	inactive
COc1cc(NS(=O)(=O)c2ccc(N)cc2)nc(C)n1	inactive
Fc1ccccc1[C@@H](F)COC1CCC(Nc2ncnc3[nH]ncc23)CC1 (stereo not given in full)	inactive
COCCOc1cc2cc(C(=O)NC3CCN(C(C)C)CC3)n(CC(=O)Nc3ccc(Cl)cn3)c2cn1	inactive
CCCCCC(CO)CCC (stereo not given)	inactive
CCCOC(=O)c1c(Cl)c(Cl)c(Cl)c(Cl)c1C(=O)OCCC	inactive
CC(C)(c1ccccc1)c1ccccc1	inactive
COc1ccc(-c2ccc3cc(C(=O)O)ccc3c2)cc1C12CC3CC(CC(C3)C1)C2	inactive
CCCOC(=O)CC	inactive
CCCCCCCCCCC[C@@H](C[C@@H]1OC(=O)[C@H]1CCCCCC)OC(=O)[C@H](CC(C)C)NC=O	inactive
CC(C)(Cc1c[nH]c2ccccc12)NCC(O)COc1ccccc1C#N (stereo not given)	inactive
OC[C@H]1O[C@@H](OCCc2ccc(O)cc2)[C@H](O)[C@@H](O)[C@@H]1O	inactive

SMILES	Potency
C=O	inactive
CC(CC=O)c1ccccc1 (stereo not given)	inactive
C[C@]12CCC(=O)C=C1C=C[C@@H]1[C@@H]2CC[C@@]2(C)[C@H]1CC[C@@]21CCC(=O)O1	inactive
C=CC(C)(CCC=C(C)C)OC(=O)CC(C)C (stereo not given)	inactive
O=[N+]([O-])c1ccc(O/N=C/c2cc(Br)c(O)c(Br)c2)c([N+](=O)[O-])c1	inactive
C#C[C@]1(O)CC[C@H]2[C@@H]3[C@H](C)CC4=C(CCC(=O)C4)[C@H]3CC[C@@]21C	inactive
Nc1ccccc1Nc1ccccc1	inactive
COc1ccc(C2CNC(=O)C2)cc1OC1CCCC1 (stereo not given)	inactive
CCN(CC)CC1CCCCN1CC(=O)N1c2ccccc2C(=O)Nc2cccnc21 (stereo not given)	inactive
CCOC(=O)c1ccc(N(C)C)cc1	inactive
Nc1ccc2cc3ccc(N)cc3nc2c1	inactive
CN(C)c1ccc(O)c2c1C[C@H]1C[C@H]3[C@H](N(C)C)C(=O)C(C(N)=O)=C(O)[C@@]3(O)C(=O)C1=C2O	inactive
C=C1CC[C@H]2C[C@@H]1C2(C)C	inactive
CCCCOC(=O)CO	inactive
O=Cc1ccccc1Cl	inactive
CC(=O)OCC(=O)[C@H]1CC[C@H]2[C@@H]3CCC4=CC(=O)CC[C@]4(C)[C@H]3CC[C@]12C	inactive
Nc1cccnc1N	inactive
CCCCCCOC(=O)CCCCCCCC(=O)OCCCCCC	inactive
CC(=O)S[C@@H]1CC2=CC(=O)CC[C@]2(C)[C@H]2CC[C@@]3(C)[C@@H](CC[C@@]34CCC(=O)O4)[C@H]12	inactive
CC1(C)O[C@@H]2C[C@H]3[C@@H]4C[C@H](F)C5=CC(=O)C=C[C@]5(C)[C@H]4[C@@H](O)C[C@]3(C)[C@]2(C(=O)CO)O1	inactive
